Compound activity (PubChem)
In the library only some 1.3% were active in any assay of this set; here they are far more common.
TRPML1 agonist: qHTS for Agonists of the Human Mucolipin Transient Receptor Potential 1 (TRPML1) | actives 0.12% (n = 410,000) | Mucolipin-1 (Homo sapiens), Q9GZU1 | activation, % (no concentration beside the values) | TRPML1-expressing cells, Ca2+ dye fluorescence, FDSS; in the data active = activation above about 50%; inconclusive = mostly about 30% to 49%; also: 0% is about no effect
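Agonist activity was taken from a 110 s kinetic Ca2+ dye read on the FDSS after pinning compounds onto TRPML1-DL cells. The cells were seeded at 1,500/well with Tet inducer, incubated about 16 h, then dye-loaded at room temperature.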
BRCA1 expr up: qHTS Assay to Identify Small Molecule Activators of BRCA1 Expression; MCF7-BRCA1-FFLuc reporter, luminescence, 48 h; response scale: scaled: vehicle 0%, 10 µM genistein 100%; Potency, µM (highest dose often 46.1 µM), for the others: top-dose activation, actives largely listed as activators; actives 1.1% (n = 380,000); also: potency is read from the fitted curve at half-maximal effect; nearly all actives have a fitted effect of over 80% in size
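Activators of BRCA1 expression were detected as increased firefly luciferase luminescence in engineered MCF7 cells after 48 h compound incubation. Signals were scaled to genistein 10 microM as full activation.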
TRPML1 inh: qHTS for Inhibitors of the Human Mucolipin Transient Receptor Potential 1 (TRPML1); TRPML1-inducible cells, Ca2+ dye fluorescence, FDSS; stronger effect = lower value; inhibition of EC80 agonist-evoked calcium signal; activity change, negative = inhibition, % (test concentration not listed); actives 0.02% (n = 390,000); in the data active = activity change below about -50%; inconclusive = between about -30% and that limit;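 also: stimulus is agonist 54-4 at its EC80 concentration; % is scaled to controls: 0 for no effect and ±100 for the full control effect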
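TRPML1-DL cells, Tet-induced overnight (~16 h, 37 °C) at 1,500 cells/well, were loaded with Ca8 no-wash dye plus quencher for 45-90 min at room temperature. Compounds were pinned during FDSS kinetic reading; agonist 54-4 at EC80 (4 uM final) then added.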
IL-2 act: qHTS of IL-2 Activators | IL-2 activation reporter assay, cell-based qHTS; stimulated with anti-CD3/CD4/CD28 beads; in transgenic mouse T cells | activation, % (series mostly up to about 46 µM) | actives 0.065% (n = 360,000); in the data active = activation above about 50%; inconclusive = mostly about 30% to 49%; also: 0% is about no effect
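Readout: EGFP and DsRed signals by fluorescent plate cytometry. Unstimulated transgenic mouse T cells received compound 60 min before antibody-bead stimulation, then incubated 18 h at 37 degrees C.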
PKM2 act: qHTS Assay for Activators of Human Muscle isoform 2 Pyruvate Kinase | Potency, µM (top dose mostly 57.5 µM), without a hit: top-dose activation, usual class: activators | actives 0.34% (n = 260,000) | purified PKM2, Kinase-Glo ATP luminescence, activation; response scale: 0% is enzyme alone, no compound; also: potency is read from the fitted curve at half-maximal effect; % is scaled to controls: 0 for no effect and ±100 for the full control effect; nearly all actives have a fitted effect of over 55% in size
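Purified hPK-M2 (>95% pure) converted ADP (0.1 mM final) to ATP with 0.5 mM PEP in 50 mM imidazole pH7.2, KCl, MgCl2, Tween 20, BSA; 1 h at room temperature. ATP detected by Kinase-Glo luminescence.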
PTAP TSG101 blk: qHTS Assay for Iinhibitors of HIV-1 Budding by Blocking the Interaction of PTAP/TSG101; Tumor susceptibility gene 101 protein (Homo sapiens), Q99816; Fluorescence polarization, FITC-PTAP peptide / Tsg101 binding; Potency, µM (titrated, usually from 115 µM), without a hit: at the highest dose activity change, negative = inhibition, hits mostly inhibitors; 340,000 tested, under 10 active; active = well fitted inhibition curve with a large enough effect in the main read-out, with a control signal flat, not every such curve was filed as active; inconclusive = small, poorly fitted or top-dose-only effect, or effect the other way, or a change in a side signal; inactive = no such curve, though single readings can be large or run the other way; also: potency is read from the fitted curve at half-maximal effect; % of control where 0% means no effect
Target sequence (Q99816 whole entry, looked up): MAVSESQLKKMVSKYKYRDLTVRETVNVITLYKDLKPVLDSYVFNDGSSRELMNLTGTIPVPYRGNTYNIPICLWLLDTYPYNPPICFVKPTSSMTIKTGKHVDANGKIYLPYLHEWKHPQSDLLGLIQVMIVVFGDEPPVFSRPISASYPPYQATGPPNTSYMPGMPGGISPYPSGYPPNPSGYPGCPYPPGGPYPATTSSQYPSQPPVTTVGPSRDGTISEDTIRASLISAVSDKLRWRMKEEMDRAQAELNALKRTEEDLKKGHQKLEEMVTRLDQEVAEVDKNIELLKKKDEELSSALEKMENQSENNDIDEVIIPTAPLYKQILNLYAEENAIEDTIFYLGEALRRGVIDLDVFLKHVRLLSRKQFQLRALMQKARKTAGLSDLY
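FP read-out: FITC-PTAP peptide, 50 nM final, binding Tsg101 binding domain, 10 uM final; 20 min, r.t.; 10 mM HEPES pH 7.5, 0.15 M NaCl, 0.01% Tween 20, 3 mM EDTA, 0.1 mM TCEP.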
* = called active by the depositor; ? = inconclusive; · = not tested or not shown; [ ] = another dose, or the depositor's remark. Unless noted, calls follow the shape of the dose curve; as a rule, active = well fitted activation curve with a large enough effect; inconclusive = small, poorly fitted or top-dose-only effect; inactive = no such curve, though single readings can be large or run the other way.

SMILES	TRPML1 agonist	BRCA1 expr up	TRPML1 inh	IL-2 act	PKM2 act	PTAP TSG101 blk
CCCCOc1ccc(C2(C)CC(=O)NC2=O)cc1 (stereo not given)	1	13µM*	11	1	4%	-4%
Cc1cc(C)n2cc(CSc3nnnn3-c3ccccc3C)nc2n1	0	-12%	-1	-3	14µM*	-5%
CC(C)c1cc(C(=O)NCc2ccccc2)no1	-1	·	9	·	·	·
O=C(O)c1ccccc1NC(=O)C1CCN(S(=O)(=O)c2cccc3nsnc23)CC1	2	10%	7	-1	0%[0.46 µM]	0%
Cc1cc(/C=N/NC(=O)c2ccncc2)c(C)n1-c1ccccc1	0	7.9µM*	11	1	-4%	-3%
O=C1S/C(=C\c2cccs2)C(=O)N1c1ccc(O)cc1	2	11µM*	-4	2	·	-4%
COc1cc2nc(CC(O)c3nc4cc(OC)c(OC)cc4[nH]3)[nH]c2cc1OC (stereo not given)	0	·	·	·	·	·
Cc1cccc(-c2nc(C#N)c(N3CCCCC3)o2)c1	2	?	-16	-2	·	-8%
COc1ccc(NC(=O)c2cc3ccccc3o/c2=N\NS(=O)(=O)c2ccc(C)cc2)cc1	0	5µM*	2	2	·	-1%
O=C(NCCc1c[nH]c2ccccc12)c1cc(Cl)c2c(c1)OCO2	1	3.5µM*	-4	0	·	0%
Cc1ccsc1C(=O)N1CCc2ccccc2C1	1	85%	19	3	0%	-5%
NC(=O)C1CCN(C(=O)CSc2nc3ccccc3[nH]2)CC1	-1	5%	-12	0	4%	-4%
Cc1ccc2nc3sc(C(=O)NCc4ccco4)c(N)c3cc2c1	2	?	7	167*	14%	?
O=C(CSc1nnc(-c2ccc(O)cc2)o1)Nc1cccc(O)c1	1	-40%	19	0	7.9µM*	-5%
COc1ccc(-n2nnnc2C(CCc2ccccc2)N2CCN(C/C=C/c3ccccc3)CC2)cc1 (stereo not given)	0	-46%	·	-1	·	·
CC1CCCN(C(=O)CSc2nc3ccccc3o2)C1 (stereo not given)	0	8.9µM*	8	-3	6%	-13%
COc1ccc(-n2c(C)nn(CCOc3ccccc3)c2=O)cc1	-1	10µM*	3	1	0%	1%
O/N=C/c1ccc(OCc2ccccc2F)c(Cl)c1	0	2.8µM*	-3	-1	0%	-2%
N/C(=N\OC(=O)CSc1ccccc1)c1cccc([N+](=O)[O-])c1	4	13µM*	-10	-2	5%	-15%
Cc1cc(/C=C2\SC(=S)NC2=O)c(C)n1-c1cccc(O)c1	·	2.8µM*	·	3	-10%	-5%
O=C(NCCSc1ccccc1)c1ccccc1Cl	-1	2.8µM*	-5	-2	9%	-2%
O=C(Nc1ccc(F)c(Cl)c1)N1CCCCCC1	1	8.9µM*	-8	-1	-8%	1%
CSc1ccc(/C=C/c2ccnc3ccccc23)cc1	-1	4.5µM*	·	·	·	·
CCS(=O)(=O)Nc1ccc(C2=NN(C(=O)c3ccco3)C(c3ccco3)C2)cc1 (stereo not given)	1	-64%	16	-3	·	-1%
Cc1cc(C)n(S(=O)(=O)c2ccc3oc(=O)ccc3c2)n1	3	0%	-5	0	·	-1%
SMILES	TRPML1 agonist	BRCA1 expr up	TRPML1 inh	IL-2 act	PKM2 act	PTAP TSG101 blk
CN(C)c1ccc(/C=C2\C=Cc3ccccc32)cc1	0	3.5µM*	·	·	·	·
O=C(Nc1ccc2c(c1)Cc1cc([N+](=O)[O-])ccc1-2)C(F)(F)F	1	4µM*	-8	0	·	2%
CCn1c(C)c(C2N3CC4(C)CN2CC(CC)(C3)C4=O)c2ccccc21 (stereo not given)	1	·	75	·	·	·
C(=C\c1nc(-c2cccnc2)no1)/c1ccccc1	-1	2.8µM*	-15	0	-1%	0%
CC(=O)Nc1cccc(OCc2ccc([N+](=O)[O-])cc2)c1	-1	11µM*	6	-1	·	·
CCCCCCCCCCCCCCCC[n+]1ccc(CC(O)c2c(C)[nH]c3ccccc23)c2ccccc21 (stereo not given)	1	·	·	·	·	·
O=C(c1ccccc1Cl)N1CCCCC1CCN1CCCCC1 (stereo not given)	2	·	4	·	·	·
c1ccc(CNn2nnc3ccccc32)cc1	-1	5µM*	·	0	·	·
CC(Oc1ccc(Cl)cc1Cl)c1nc(-c2ccc(NC(=O)c3ccccn3)cc2)no1 (stereo not given)	0	1.3µM*	-2	1	-8%	0%
O=C1S/C(=C\c2ccc(N3CCOCC3)o2)C(=O)N1Cc1ccc(F)cc1	3	-14%	3	8	2µM*	?
CCOc1ccc(CNS(=O)(=O)c2ccc(-c3cc(C(F)(F)F)on3)s2)cc1	0	·	-2	·	·	·
COc1ccc(OCc2csc(N)n2)cc1	0	10µM*	9	5	2%	-1%
Cc1cc(C)c2c(=O)n(CC(=O)Nc3ccc(Br)c(C)c3)sc2n1	7	-18%	2	-1	?	-7%
C/C(=N\NC(=O)c1ccn(C)n1)c1cccc(NC(=O)c2ccc(C)s2)c1	0	11µM*	-11	0	2%	1%
CCCCNC(=O)N(C)c1nc2ccccc2s1	-1	4.5µM*	-3	10	1%	-1%
COc1ccc(Nc2ncnc3c2cnn3Cc2ccc(C)cc2)cc1	0	-34%	-4	-2	4%	-5%
CCCCOC(=O)Nc1ccc(C(N)=O)cc1	-1	?	3	-1	1%	-2%
Cc1ccc(Cn2ccc(NC(=O)c3cc(-c4ccc(Cl)c(Cl)c4)on3)n2)cc1	-1	·	-3	·	·	·
N/C(=N\OC(=O)/C=C/c1ccccc1)c1cccnc1	0	10µM*	24	2	-9%	3%
Nc1cc(N)nc(SCCOc2ccccc2)n1	0	13µM*	5	0	14%	-2%
O=C(Cc1ccc(Br)cc1)N1CCc2ccccc2C1	0	10µM*	-8	1	-18%	0%
